The test system of test [1] is Aerobactin synthetase IucA (Klebsiella pneumoniae). Briefly: inhibition of K. pneumoniae IucA enzyme – biochemical, Tocris library, absorbance (AID 1345561; call rule not given here;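 further: 100% = enzyme without compound and 0% = no enzyme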). To be noted: purified IucA enzyme assay, absorbance (OD) read-out; stronger effect = lower value;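 tested at 8 µM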.
Test [2] in a line: viability loss with induced miR-34 in A549 – imaging, A549 dox-inducible miR-34, nuclei and caspase counts, primary screen (AID 1347080). As to conditions: A549 miR-34 inducible, Hoechst nuclei count, 48 h.
Test [3] can be described thus: galactose survival enhancers in mitochondrial complex I cybrids – cell-based, galactose medium, ATP luminescence, primary screen (AID 1645843;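 active means z-score of at least 1.8 in each of two replicates, scored against plate mean and spread of sample wells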;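 further: positive z means more ATP and so rescue of galactose-driven cybrid death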). As to conditions: complex I mutant cybrid cells, 72 h, stronger effect = higher value.
[4] abbreviates: stronger effect = lower value, cell number ratio, induced over uninduced.
[5] abbreviates: measured here: relative caspase fold change +Dox/-Dox.
[6] abbreviates: measured here: total cells with miR-34 induction, stronger effect = lower value.
The mark [7] stands for this setting: measured here: total cells without miR-34 induction.

The text below walks through data of PubChem BioAssay.

Several values for one entry are separate records, joined by “and”; a condition that tells them apart may be missing. Equal entries are not always repeated. Activity calls are given as the source filed them.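 How the source made its calls, unless noted: active means compounds whose cell count with miR-34 switched on is under 0.7 times the count with it off; inactive means the rest.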

Consider `NC(C(=O)O)c1cc(O)ccc1Cl` (configuration not stated), for which, in test [1], the remaining activity (in general, the signal under treatment as a percentage of the control signal) was 120% (inactive). Besides, the fold change was 1.01 (inactive) in test [2] (setting [4]) and 0.855 in test [2] (setting [5]). Also, the figures for the cell count in test [2] (setting [6]) and in test [2] (setting [7]) were 9170 and 9110, respectively. The z-score in test [3] is 4.21 (active).

Regarding `CC1(C)C[C@@H]1C(=O)N/C(=C\CCCCSC[C@@H](N)C(=O)O)C(=O)O`, the remaining activity in test [1] is 102% (inactive). Also, the fold change in test [2] (setting [4]) was 0.976 (inactive); in test [2] (setting [5]), 1.46. Also, the cell count in test [2] (setting [6]) was found to be 9200; in test [2] (setting [7]), 9420. The z-score in test [3] was -0.005 (inactive).

For the compound `Cc1c(C(=O)N(C)C2CCCCC2)sc2nc3ccc(N)cc3n12`, in test [1], the remaining activity was 121% (inactive). Moreover, the values for the fold change in test [2] (setting [4]) and in test [2] (setting [5]) were 0.956 (inactive) and 1.28, respectively. Also, the cell count is 7660 in test [2] (setting [6]) and 8010 in test [2] (setting [7]). Also, the z-score in test [3] is -0.64 (inactive).

Consider `CSc1nc(NC2CCCC2)c([N+](=O)[O-])c(NC2CCCC2)n1`, for which, in test [1], the remaining activity is 104% (inactive). Besides, the fold change in test [2] (setting [4]) is 0.932 (inactive); in test [2] (setting [5]), 1.24. For the same compound, the cell count in test [2] (setting [6]) was determined as 7100; in test [2] (setting [7]), 7620. Besides, the z-score in test [3] is -0.215 (inactive).

Regarding `Cc1ccc(S(=O)(=O)NCc2ccccc2)cc1`, in test [1], the remaining activity was 121% (inactive). The fold change in test [2] (setting [4]) was 0.861 (inactive); in test [2] (setting [5]), 0.767. Besides, the figures for the cell count in test [2] (setting [6]) and in test [2] (setting [7]) were 8330 and 9670, respectively. Moreover, the z-score in test [3] is -0.21 (inactive).

Turning to `CCOc1ccccc1O[C@H](c1ccccc1)[C@H]1CNCCO1` (racemic), the remaining activity in test [1] is 119% (inactive). Also, the fold change was 0.937 (inactive) in test [2] (setting [4]) and 0.923 in test [2] (setting [5]). For the same compound, the cell count in test [2] (setting [6]) worked out at 7740; in test [2] (setting [7]) it was 8260. For the same compound, the z-score in test [3] is -0.36 (inactive).

`c1ccc(N2CCN(CCCOc3ccc4c(c3)OCO4)CC2)cc1`: the remaining activity in test [1] is 103% (inactive). Moreover, the fold change in test [2] (setting [4]) was 0.912 (inactive); in test [2] (setting [5]) it was 0.762. Moreover, the cell count came to 8370 in test [2] (setting [6]) and 9180 in test [2] (setting [7]). In addition, in test [3], the z-score was 0.385 (inactive).

For the compound `CC(C)(C)n1nc(-c2cccc3ccccc23)c2c(N)ncnc21`, in test [1], the remaining activity was 117% (inactive). Besides, the values for the fold change in test [2] (setting [4]) and in test [2] (setting [5]) were 0.947 (inactive) and 1.81, respectively. Moreover, the cell count is 3180 in test [2] (setting [6]) and 3350 in test [2] (setting [7]). Further, in test [3], the z-score was -0.105 (inactive).

As to `O=C(/C=C/c1ccccc1)NC(NC(=S)Nc1ccc(Cl)cc1)C(Cl)(Cl)Cl` (configuration not stated), in test [1], the remaining activity was 118% (inactive). For the same compound, the fold change in test [2] (setting [4]) is 0.939 (inactive); in test [2] (setting [5]) it was 1.5. The cell count is 2530 in test [2] (setting [6]) and 2700 in test [2] (setting [7]). For the same compound, the z-score in test [3] was -0.74 (inactive).

Regarding `COc1ccc(NC(=O)c2cc(OCCCN(C)C)nn2Cc2ccccc2)cc1`, the remaining activity in test [1] is 99.8% (inactive). Further, the figures for the fold change in test [2] (setting [4]) and in test [2] (setting [5]) were 0.937 (inactive) and 1.3, respectively. For the same compound, the cell count was 8250 in test [2] (setting [6]) and 8810 in test [2] (setting [7]). In addition, the z-score in test [3] is -0.3 (inactive).

For the compound `Cc1ccc(OC[C@@H](O)[C@H](C)NC(C)C)c2c1CCC2`, in test [1], the remaining activity is 82.6% (inactive). In addition, the fold change was 0.94 (inactive) in test [2] (setting [4]) and 1.07 in test [2] (setting [5]). Further, the cell count in test [2] (setting [6]) turned out to be 8280; in test [2] (setting [7]), 8800. Moreover, the z-score in test [3] is -0.36 (inactive).

As to `c1ccc(C2NNCC2c2ccnc3ccccc23)nc1` (configuration not stated), in test [1], the remaining activity was 101% (inactive). Moreover, the fold change was 0.908 (inactive) in test [2] (setting [4]) and 1.57 in test [2] (setting [5]). The cell count in test [2] (setting [6]) was 8690; in test [2] (setting [7]), 9570. For the same compound, the z-score in test [3] is -0.15 (inactive).

Take `CC1=C(/C=C/C(=C/C=C/C(C)=C/C(=O)O)c2ccc(C)cc2)C(C)(C)CCC1`: the remaining activity in test [1] was 105% (inactive). The fold change is 0.936 (inactive) in test [2] (setting [4]) and 1.77 in test [2] (setting [5]). Also, the cell count worked out at 6950 in test [2] (setting [6]) and 7420 in test [2] (setting [7]). For the same compound, in test [3], the z-score was 0.99 (inactive).

Regarding `O=C(O)c1ccc(-c2ccc3cc(C45CC6CC(CC(C6)C4)C5)c(O)cc3c2)cc1`, the remaining activity in test [1] is 87.5% (inactive). For the same compound, the fold change in test [2] (setting [4]) is 1.14 (inactive); in test [2] (setting [5]), 1.52. Also, the results for the cell count in test [2] (setting [6]) and in test [2] (setting [7]) were 1990 and 1740, respectively. For the same compound, in test [3], the z-score is -0.695 (inactive).

Turning to `CC1(C)CC(=O)C(C2C3=C(CC(C)(C)CC3=O)Oc3ccccc32)C(=O)C1` (configuration not stated), in test [1], the remaining activity was 120% (inactive). Further, the fold change in test [2] (setting [4]) was 0.884 (inactive); in test [2] (setting [5]), 0.511. For the same compound, the cell count in test [2] (setting [6]) stood at 9160; in test [2] (setting [7]) it was 10400. Further, the z-score in test [3] was -0.35 (inactive).

As for `COc1ccccc1N1CCN(CCn2c(=O)[nH]c3c([nH]c4ccccc43)c2=O)CC1`, in test [1], the remaining activity was 108% (inactive). Further, the fold change was 0.88 (inactive) in test [2] (setting [4]) and 0.64 in test [2] (setting [5]). Further, the cell count worked out at 8910 in test [2] (setting [6]) and 10100 in test [2] (setting [7]). Also, the z-score in test [3] was 1.92 (active).

Regarding `COc1cc(Br)c(S(=O)(=O)Nc2ccc(Cl)c(O[C@@H]3CCN(C)C3)c2)cc1OC`, the remaining activity in test [1] is 112% (inactive). In addition, the fold change was 0.925 (inactive) in test [2] (setting [4]) and 1.74 in test [2] (setting [5]). Besides, the figures for the cell count in test [2] (setting [6]) and in test [2] (setting [7]) were 5240 and 5660, respectively. In addition, the z-score in test [3] was -0.645 (inactive).

In the case of `OC(CN1CCNCC1)Cn1c2ccc(Br)cc2c2cc(Br)ccc21` (configuration not stated), in test [1], the remaining activity is 103% (inactive). The fold change in test [2] (setting [4]) is 1.43 (inactive); in test [2] (setting [5]) it was 0.602. Further, the cell count turned out to be 284 in test [2] (setting [6]) and 198 in test [2] (setting [7]). In addition, in test [3], the z-score is -0.705 (inactive).

Take `CCS(=O)(=O)N(C)[C@H]1c2cc(C#N)ccc2OC(C)(C)[C@@H]1O`: in test [1], the remaining activity is 111% (inactive). Further, the fold change in test [2] (setting [4]) was 0.889 (inactive); in test [2] (setting [5]), 1.89. The cell count in test [2] (setting [6]) was 8640; in test [2] (setting [7]), 9720. Besides, the z-score in test [3] is 0.545 (inactive).

With `FC(F)(F)c1cccc(-c2noc(-c3cc(-c4ccccc4)c(C(F)(F)F)s3)n2)c1`, the remaining activity in test [1] is 101% (inactive). The fold change in test [2] (setting [4]) is 0.966 (inactive) and 0.884 (inactive); in test [2] (setting [5]), 1.01 and 0.898. Further, the cell count in test [2] (setting [6]) was 5830 and 8210; in test [2] (setting [7]) it was 6040 and 9290. Further, the z-score in test [3] is 0.175 (inactive).

For `C[C@H](NC[C@H](O)CP(=O)(O)Cc1ccccc1)c1ccc(Cl)c(Cl)c1`, the remaining activity in test [1] is 111% (inactive). For the same compound, the fold change is 0.949 (inactive) in test [2] (setting [4]) and 1.04 in test [2] (setting [5]). Moreover, the cell count in test [2] (setting [6]) is 8740; in test [2] (setting [7]), 9210. Moreover, the z-score in test [3] was 0.06 (inactive).

As for `N[C@@H](C(=O)O)c1ccc(O)c(C(=O)O)c1`, in test [1], the remaining activity is 100% (inactive). Moreover, the fold change was 0.932 (inactive) in test [2] (setting [4]) and 0.807 in test [2] (setting [5]). For the same compound, the cell count in test [2] (setting [6]) turned out to be 8680; in test [2] (setting [7]), 9320. For the same compound, in test [3], the z-score was -0.18 (inactive).
